Screening data deposited in PubChem BioAssay by National Center for Advancing Translational Sciences (NCATS).
HT1080 IDH1KD tx: toxicity to HT-1080 IDH1 knockdown cells (counter line); HT-1080 IDH1 knockdown viability, ATP luminescence, 48 h; Potency, µM (titrated, usually from 46.1 µM), for the others: at the top dose activity, negative = toxicity, usual class: cytotoxic; actives 2% (n = 360,000);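 note: 0% = DMSO wells and -100% = cell-free medium wells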
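Cytotoxicity counter-line: IDH1KD HT-1080, 48 h, CellTiter-Glo. Curves classed by r2, magnitude and activity.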
SW480 rereplic: inducers of DNA re-replication in SW480 colon cancer cells | SW480 DNA re-replication, Hoechst DNA content imaging, 48 h | actives 1.8% (n = 340,000) | Potency, µM (highest dose often 46.1 µM), for the others: at the highest dose re-replication activation, most hits filed as activators | AID 624297; note: % of control where 0% means no effect; nearly all actives have a fitted effect of over 55% in size
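Per well, 250 cells were exposed to pinned compound for 48 hr. Nuclear DNA was visualised with Hoechst (40 min, 37 C) and total object intensity recorded by fluorescence scanning.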
KB-3-1 tox: KB-3-1 parental cell cytotoxicity | KB-3-1 viability, CellTiter-Glo ATP luminescence, 72 h | Potency, µM (series often up to 46.1 µM), actives largely listed as cytotoxic | actives 1.4% (n = 400,000); note: % is set by controls: 0 for no effect and ±100 for the full control effect; nearly all actives have a fitted effect of over 60% in size
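KB-3-1 cells, DMEM (no phenol red) + 10% FBS; compound by pin transfer, 72 h, 37 °C. Readout: CellTiter-Glo luminescence after 10 min. Data normalized, curve-fitted.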
MCF10A rereplic: DNA re-replication induction in MCF 10a cells; MCF 10A DNA re-replication, Hoechst nuclear intensity, 48 h; Potency, µM (top dose mostly 46.1 µM), for inactives: at the highest dose activity, positive = re-replication, usual class: activators; actives 2.9% (n = 350,000); note: % of control where 0% means no effect; nearly all actives have a fitted effect of over 50% in size
KB-V1 MDR tox: KB-V1 MDR subline cytotoxicity; KB-V1 MDR cells viability, CellTiter-Glo, 72 h; Potency, µM (titrated, usually from 46.1 µM), hits mostly cytotoxic; actives 3.4% (n = 400,000); note: % is set by controls: 0 for no effect and ±100 for the full control effect; nearly all actives have a fitted effect of over 60% in size
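KB-V1 MDR subline cells in DMEM (phenol-red free, 10% FBS) exposed to compounds in qHTS concentration series for 72 h at 37 degrees C. Viability read by CellTiter-Glo luminescence; concentration-effect curves fitted after normalization and correction.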
HT1080NT lethal: kills 2HG-producing HT-1080-NT fibrosarcoma cells; HT-1080-NT fibrosarcoma viability, CellTiter-Glo ATP luminescence, 48 h; actives 1.6% (n = 360,000); Potency, µM (top dose mostly 46.1 µM), without a hit: top-dose activity, negative = less viability, usual class: cytotoxic;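 note: NT is the 2HG producing partner of a matched IDH1 knockdown line; 0% = DMSO-treated cells and -100% = media-only wells without cells; nearly all actives have a fitted effect of over 55% in size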
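HT-1080-NT; 750 cells/well; 5% FBS RPMI; 48 h compound, 37 degrees C; CellTiter-Glo luminescence; curve fitting and curve-class assignment.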
Numbers without * were called inactive. Compounds with a hit are over-represented: about 8% of the library has one in this group of screens. Calls come from the whole dose curve; as a rule, active = well fitted curve in the direction sought with a large enough effect; inconclusive = small, poorly fitted or top-dose-only effect, or another doubt; inactive = no such curve, though single readings can be large; an effect the other way counts as inactive or inconclusive. Potency is the fitted concentration of half-maximal effect.

CCCOc1ccc(C(=O)Nc2cccc(-c3nc4ccccc4[nH]3)c2)cc1 was read as KB-3-1 tox inconclusive and KB-V1 MDR tox 21µM*.
COCCn1c(SCc2csc(-c3ccccc3)n2)nc2ccccc21 was read as HT1080 IDH1KD tx -28%, SW480 rereplic 3%, KB-3-1 tox 16µM*, MCF10A rereplic -3%, KB-V1 MDR tox 8.2µM* and HT1080NT lethal inconclusive.
Screening CC(C)OCCCNS(=O)(=O)c1ccc2c(c1)OCCO2 returned HT1080 IDH1KD tx -9%, SW480 rereplic -16%, KB-3-1 tox inactive, MCF10A rereplic -1%, KB-V1 MDR tox inconclusive and HT1080NT lethal -7%.
`CC(C)n1ncc2c(C(=O)N3CCN(Cc4ccc(Cl)s4)CC3)cc(C3CC3)nc21` gave HT1080 IDH1KD tx -12%, SW480 rereplic 5%, KB-3-1 tox inconclusive, MCF10A rereplic inconclusive, KB-V1 MDR tox 8.2µM* and HT1080NT lethal 3%.
For COc1cc(C2NC(=O)NC(c3ccccc3)=C2C(C)=O)cc(Cl)c1OCC(=O)O (configuration not stated) the results were HT1080 IDH1KD tx 11%, SW480 rereplic 1%, KB-3-1 tox inactive, MCF10A rereplic 11%, KB-V1 MDR tox inactive and HT1080NT lethal 2%.
For CN(Cc1ccccc1)S(=O)(=O)c1ccc(Cl)c(C(=O)NCc2ccc3c(c2)OCO3)c1 the results were HT1080 IDH1KD tx -11%, SW480 rereplic -100%, KB-3-1 tox inactive, MCF10A rereplic -2%, KB-V1 MDR tox 12µM* and HT1080NT lethal -6%.
`Cc1[nH]c2ccccc2c1NC(=O)CN1CCN(c2cccc(C(F)(F)F)c2)CC1` gave HT1080 IDH1KD tx inconclusive, SW480 rereplic inconclusive, KB-3-1 tox inactive, MCF10A rereplic inconclusive, KB-V1 MDR tox inactive and HT1080NT lethal 18µM*.
For Nc1nc(SCc2ccccc2)c2[nH]cnc2n1 the results were HT1080 IDH1KD tx -1%, SW480 rereplic 57%, KB-3-1 tox inactive, MCF10A rereplic 1%, KB-V1 MDR tox inactive and HT1080NT lethal 7%.
Screening CCN1C/C(=C/c2cccc([N+](=O)[O-])c2)C(=O)/C(=C/c2cccc([N+](=O)[O-])c2)C1 returned HT1080 IDH1KD tx 3.3µM*, SW480 rereplic 3.7µM*, KB-3-1 tox inactive, MCF10A rereplic 0.82µM*, KB-V1 MDR tox inconclusive and HT1080NT lethal 4.1µM*.
`O=C1CCCc2c1cc(-c1ccccc1)n2-c1ccccc1` gave HT1080 IDH1KD tx inconclusive, SW480 rereplic -9%, KB-3-1 tox 16µM*, MCF10A rereplic 26%, KB-V1 MDR tox 12µM* and HT1080NT lethal inconclusive.
Screening Cc1ccc(NC(=O)C(c2ccccc2)N2CCN(CC(=O)NC3CC3)CC2)cc1Cl (configuration not stated) returned HT1080 IDH1KD tx 1%, SW480 rereplic 2%, KB-3-1 tox inactive, MCF10A rereplic -1%, KB-V1 MDR tox inactive and HT1080NT lethal 2%.
Screening COc1cc(NC(=O)C(C)C)ccc1NC(=O)c1ccco1 returned HT1080 IDH1KD tx 12%, SW480 rereplic -2%, KB-3-1 tox inactive, MCF10A rereplic 3%, KB-V1 MDR tox inactive and HT1080NT lethal 7%.
Screening CC(C)=CCc1c2c(c3occ(-c4ccc(O)cc4)c(=O)c3c1O)C=CC(C)(C)O2 returned HT1080 IDH1KD tx inconclusive, SW480 rereplic 1%, KB-3-1 tox inconclusive, MCF10A rereplic inconclusive, KB-V1 MDR tox inconclusive and HT1080NT lethal inconclusive.
Cc1csc(NC(=O)CSC2=NS(=O)(=O)c3cc(F)ccc3N2)n1 was read as HT1080 IDH1KD tx 1%, SW480 rereplic 0%, KB-3-1 tox inactive, MCF10A rereplic 1%, KB-V1 MDR tox inactive and HT1080NT lethal -2%.
Cc1cc(=O)c2ccccc2n1CC(=O)NCc1ccccc1 was read as HT1080 IDH1KD tx 0%, SW480 rereplic -2%, KB-3-1 tox inactive, MCF10A rereplic inconclusive, KB-V1 MDR tox 4.6µM* and HT1080NT lethal 1%.
CCS(=O)(=O)N1CCC(C(=O)N2CCOCC2)CC1 was read as HT1080 IDH1KD tx inconclusive, SW480 rereplic -5%, KB-3-1 tox inactive, MCF10A rereplic 1%, KB-V1 MDR tox inactive and HT1080NT lethal 1%.
CCc1cccc(CC)c1NC(=O)CSc1nc2ccc(N3C(=O)C4C(C3=O)[C@H]3C=C[C@@H]4C3)cc2s1 (some centres not stated) was read as HT1080 IDH1KD tx 26µM*, SW480 rereplic 2%, KB-3-1 tox inactive, MCF10A rereplic 8%, KB-V1 MDR tox inactive and HT1080NT lethal 2%.
`O=C1Nc2ccccc2OC1CC(=O)N1CCOCC1` (configuration not stated) gave HT1080 IDH1KD tx 5%, SW480 rereplic -4%, KB-3-1 tox inactive, MCF10A rereplic -6%, KB-V1 MDR tox inactive and HT1080NT lethal 21%.
Screening COc1ccccc1OCC(=O)NC1CCCCCC1 returned HT1080 IDH1KD tx 4%, SW480 rereplic -2%, KB-3-1 tox inactive, MCF10A rereplic 1%, KB-V1 MDR tox inconclusive and HT1080NT lethal 17%.
Screening CCCN(CC(=O)Nc1ccccc1C)C(=O)C1CCN(c2ncnc3sc(C)c(C)c23)CC1 returned HT1080 IDH1KD tx -18%, SW480 rereplic 5%, KB-3-1 tox inactive, MCF10A rereplic inconclusive, KB-V1 MDR tox 21µM* and HT1080NT lethal -12%.
For COc1cc([N+](=O)[O-])ccc1NC(=O)CC1SC(=Nc2ccc(F)cc2)N(CCC2=CCCCC2)C1=O (configuration not stated) the results were HT1080 IDH1KD tx -4%, SW480 rereplic 11%, KB-3-1 tox 9.2µM*, MCF10A rereplic inconclusive, KB-V1 MDR tox inconclusive and HT1080NT lethal -1%.
`COCCn1c(SCC(=O)NCc2ccc(OC)c(OC)c2)nc2ccccc21` gave HT1080 IDH1KD tx 1%, SW480 rereplic -7%, KB-3-1 tox inactive, MCF10A rereplic 3%, KB-V1 MDR tox inactive and HT1080NT lethal -6%.
For CC(C)NC(=O)CSc1nc(N)c(-c2ccccc2)c(=O)[nH]1 the results were HT1080 IDH1KD tx 10%, SW480 rereplic -6%, KB-3-1 tox inactive, MCF10A rereplic -6%, KB-V1 MDR tox inactive and HT1080NT lethal 13%.
Screening CC1=NN(C(=O)c2nn(C)cc2Br)C(O)(C(F)(F)F)C1 (configuration not stated) returned HT1080 IDH1KD tx 21%, SW480 rereplic 13µM*, KB-3-1 tox inactive, MCF10A rereplic inconclusive, KB-V1 MDR tox inactive and HT1080NT lethal 2%.
Screening CCC(SC1=Nc2ccccc2C2=NC(CC(C)C)C(=O)N12)C(=O)Nc1ccc2c(c1)OCO2 (configuration not stated) returned HT1080 IDH1KD tx -23%, SW480 rereplic -1%, KB-3-1 tox inconclusive, MCF10A rereplic 1%, KB-V1 MDR tox 15µM* and HT1080NT lethal -9%.
